Results with a measured potency or affinity are listed apart. The source made the active and inactive calls.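 Rule for the calls: active = a compound that raises KCNQ2 potassium channel current at -35 mV at one or more tested doses; inactive = no rise at any dose.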

The target of this test is Potassium voltage-gated channel subfamily KQT member 2 (Rattus norvegicus) (UniProt O88943). Nature of the test: potentiation of rat KCNQ2 current – cell-based, automated electrophysiology, mechanism study for KCNQ2 potentiator project, dose response (AID 2603). The settings on record: KCNQ2-CHO cells, automated patch clamp current potentiation; at 30 µM (top of the series). (In general: In patch-clamp work, channel activity is measured electrically.)
Sequence of Potassium voltage-gated channel subfamily KQT member 2 (Rattus norvegicus) (O88943 whole entry, looked up): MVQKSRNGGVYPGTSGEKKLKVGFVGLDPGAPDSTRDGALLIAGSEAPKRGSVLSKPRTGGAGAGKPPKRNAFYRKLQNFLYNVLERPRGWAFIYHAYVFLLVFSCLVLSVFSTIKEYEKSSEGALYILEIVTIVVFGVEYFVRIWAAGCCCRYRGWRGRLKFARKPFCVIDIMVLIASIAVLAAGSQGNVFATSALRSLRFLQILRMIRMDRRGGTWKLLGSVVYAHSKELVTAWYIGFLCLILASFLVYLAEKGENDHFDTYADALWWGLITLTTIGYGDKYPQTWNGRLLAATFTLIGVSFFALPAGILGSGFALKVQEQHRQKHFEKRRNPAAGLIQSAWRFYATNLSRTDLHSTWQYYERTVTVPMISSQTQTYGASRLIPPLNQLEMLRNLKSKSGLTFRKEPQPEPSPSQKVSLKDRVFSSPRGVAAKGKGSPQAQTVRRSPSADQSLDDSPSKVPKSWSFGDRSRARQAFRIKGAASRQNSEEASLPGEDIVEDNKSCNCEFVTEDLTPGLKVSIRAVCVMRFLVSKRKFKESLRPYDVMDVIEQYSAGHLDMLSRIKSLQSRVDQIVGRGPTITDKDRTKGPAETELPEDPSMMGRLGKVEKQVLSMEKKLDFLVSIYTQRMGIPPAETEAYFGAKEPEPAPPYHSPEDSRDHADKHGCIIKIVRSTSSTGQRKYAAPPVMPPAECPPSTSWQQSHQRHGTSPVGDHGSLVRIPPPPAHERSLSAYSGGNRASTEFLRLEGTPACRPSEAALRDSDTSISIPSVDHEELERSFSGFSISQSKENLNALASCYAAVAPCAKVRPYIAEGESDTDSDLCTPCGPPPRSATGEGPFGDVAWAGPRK

Regarding `Oc1c(Br)cc(Br)cc1C=Nc1ccc2[nH]ncc2c1`, the result was inactive.
On to `COc1cc(C)c(C(=O)Oc2cc(C)c(C(=O)O)c(O)c2)c(O)c1`, for which the potentiation was 72.4.
Consider `COc1ccc(C(=O)CCS(=O)(=O)c2ccc(F)cc2)cc1OC`, for which the result was inactive.
As for `S=C(NCCc1cccc(Cl)c1)NCc1ccccc1`, the result was inactive.
Same read-out and setting: to `O=C(Cc1ccccc1)Nc1cccc(N2CCCC2)c1` belongs “inactive”; to `Nc1cc(N2CCCCC2)c(Cl)cc1[N+](=O)[O-]`, “inactive”; to `Cc1nn(-c2cccc(C(F)(F)F)c2)c(Cl)c1/C=N/Nc1cccc(C(=O)O)c1`, “inactive”.
Consider `CC1(C)CCc2cc(-c3ccn(S(=O)(=O)c4ccccc4Cl)n3)ccc2O1`, for which the outcome was inactive.
Take `CC(C)c1ccc2nc(NC(=O)C3CC3)sc2c1`: the outcome was inactive.
On to `CCC(O)(CC)C(=O)N(Nc1ccc(C)cc1)c1ccc(C)cc1`, for which the potentiation worked out at 62.7.
For the compound `CCCCCC/C(C)=C1/SC(=S)NC1=O`, the outcome was inactive.
Regarding `O=c1c(O)c(-c2cccs2)oc2ccc(Cl)cc12`, the outcome was inactive.
Same read-out and setting: to `Cc1ccc(C(C2=C(O)CC(C)(C)CC2=O)C2C(=O)CC(C)(C)CC2=O)o1` (configuration not stated) belongs “inactive”.
As to `CC1=C(C(=O)OCC2CCCCC2)C(c2cccc(O)c2)NC(=O)N1` (configuration not stated), the potentiation was found to be 57.
For `O=C(O)c1cc(NN=C2c3ccccc3-c3ccccc32)ccc1Cl`, the potentiation worked out at 81.9.
In the case of `Cc1ccc(C(=O)NC2(O)C(=O)c3ccccc3C2=O)cc1C`, the result was inactive.
Same read-out and setting: to `CC1=C(C)/C(=N\OS(=O)(=O)c2ccccc2)C=CC1=O` belongs “inactive”.
